Out of some 58,000 compounds screened, about 3,400 (5.9%) were called active.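 Rule for the calls: active = luminescence count or its row- and column-corrected plate score outside the 99.7% band of the plate's sample wells, on either side; inactive = the rest.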 The list comes from a sample in which actives are over-represented; it also holds similar structures and randomly drawn compounds.

D(1A) dopamine receptor (Homo sapiens), sequence (P21728 whole entry, looked up): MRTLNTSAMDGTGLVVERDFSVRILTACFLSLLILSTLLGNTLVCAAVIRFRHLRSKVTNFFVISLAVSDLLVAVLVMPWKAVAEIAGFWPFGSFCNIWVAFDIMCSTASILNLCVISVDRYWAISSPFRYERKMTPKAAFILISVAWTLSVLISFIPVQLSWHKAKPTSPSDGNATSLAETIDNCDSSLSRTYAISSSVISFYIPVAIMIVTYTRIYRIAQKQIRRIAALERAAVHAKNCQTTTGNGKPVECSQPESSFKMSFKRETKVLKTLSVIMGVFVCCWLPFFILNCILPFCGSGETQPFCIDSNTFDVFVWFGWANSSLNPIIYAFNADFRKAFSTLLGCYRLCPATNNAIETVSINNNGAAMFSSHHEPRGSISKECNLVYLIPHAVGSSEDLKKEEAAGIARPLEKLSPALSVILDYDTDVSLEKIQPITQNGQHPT

This test addresses D(1A) dopamine receptor (Homo sapiens) (UniProt P21728). Kind of test: D1 CRE-luciferase signal change, two-sided – cell-based, HEK293 D1, dopamine EC30, D1 allosteric modulator project, primary screen (AID 641). As to conditions: dopamine EC30 potentiation, at 10 µM, actives deviate in either direction.
On to `COc1ccc(CCNC(=O)c2cc(-c3ccc4c(c3)OCO4)on2)cc1OC`, for which the B-score was 0.448 (inactive). Take `COc1ccc(N(CC(=O)NC2CCCCCCC2)S(=O)(=O)c2c(C)nn(C)c2C)cc1`: the B-score is -0.289 (inactive). On to `Cc1ccc(C(c2nnnn2C(C)(C)C)N2CCc3ccccc3C2)cc1` (configuration not stated), for which the B-score is -2.5 (active). Consider `COc1cc(NS(=O)(=O)c2ccccc2)ccc1-n1nc(C)cc1C`, for which the B-score was -0.763 (inactive). As to `Cc1ccc(-c2noc(-c3ccccc3C(=O)NCC3CCCO3)n2)cc1` (configuration not stated), the B-score is -0.376 (inactive). In the case of `N#CC1=C(N)Oc2cc(O)ccc2C1C1CCCCC1` (configuration not stated), the B-score is -0.438 (inactive). Take `CC(=O)Nc1ccc(-c2nn3c(C)nnc3s2)cc1C`: the B-score was 0.141 (inactive). With `Cc1noc(NS(=O)(=O)c2ccc(NC(=O)C34CCC(CC3)C4)cc2)c1C`, the B-score is -0.488 (inactive). `Cc1cccc(NC(=O)CSC(N)=O)c1C`: the B-score was -0.0507 (inactive). Take `CCCN(CCC)C(=O)C1c2ccccc2Oc2ccccc21`: the B-score is 0.123 (inactive).

In the case of `CC1(C)CC(=O)c2cc(OCC(=O)NCC3CCCO3)ccc2O1` (configuration not stated), the B-score is -0.0202 (inactive). `Cc1ccc(-c2csc3nnc(SCC(=O)NCc4ccco4)n23)cc1`: the B-score was 1.29 (inactive). Take `Cc1ccc(S(=O)(=O)c2c(N)n(C)c3nc4ccccc4nc23)cc1`: the B-score was 8.84 (active).

Turning to `CCn1ncc(C2=NOC(C(=O)N3CCN(c4ccccc4)CC3)C2)c1C` (configuration not stated), the B-score was -0.447 (inactive). Consider `Cn1c(-c2ccc(C(=O)c3ccccc3)s2)nc2ccccc21`, for which the B-score was -0.58 (inactive). In the case of `CCOC(=O)N1CCN(C(=O)c2cnc3n(c2=O)CCS3)CC1`, the B-score was 0.461 (inactive). Regarding `CCCc1nc(N2CCN(C)CC2)c2sc(=S)n(-c3ccccc3)c2n1`, the B-score is 0.374 (inactive).

As to `C=CCn1cnc2scc(-c3ccccc3)c2c1=O`, the B-score is 10.5 (active). As to `N#Cc1nc(N)nc(N(c2ccccc2)c2ccccc2)n1`, the B-score was 4.55 (active). For `CC(C)(C)Nc1c(N)c(=O)oc2ccccc12`, the B-score was -1.25 (inactive).

Turning to `O=C(c1cccc(C(=O)N2CCc3ccccc32)n1)N1CCc2ccccc21`, the B-score is 0.928 (inactive). In the case of `Cn1c(=O)c2c(nc(CN3CCOCC3)n2Cc2ccccc2)n(C)c1=O`, the B-score is -0.887 (inactive). Take `CC(=O)c1ccc(Oc2cc(C)nc(-n3nc(C)cc3C)n2)cc1`: the B-score is 11.6 (active). As for `Cn1nnnc1SCC(=O)N1CCN(Cc2ccccc2)CC1`, the B-score is 0.031 (inactive). As to `O/N=C(\c1ccc2c(c1)OCCO2)C1CCCCC1`, the B-score is 8.96 (active).

In the case of `CCOC(=O)c1cnc(-n2nc(C)cc2C)nc1Nc1cccc(C(C)=O)c1`, the B-score is 0.96 (inactive).

On to `Cc1cc(NC(=O)CN2CCCCC2C)nc2c1c(=O)oc1ccccc12` (configuration not stated), for which the B-score is -0.0379 (inactive). With `O=C(CN1C2CCC1CC(NC(=O)C1CC1)C2)NCc1ccccc1` (configuration not stated), the B-score is 0.0586 (inactive). Consider `CCCS(=O)(=O)N1CCC(C(=O)NCCCN(C)Cc2ccccc2)CC1`, for which the B-score is -0.981 (inactive). Consider `C1=C(CCNc2ncnc3c2cnn3-c2ccccc2)CCCC1`, for which the B-score was -1.37 (inactive). For `COC(=O)C(C)Sc1ccc2nnc(-c3cccc(F)c3)n2n1` (configuration not stated), the B-score was 0.378 (inactive). Take `O=C(CCN1C(=O)c2ccccc2C1=O)Nc1ccncc1`: the B-score is 0.176 (inactive). In the case of `CCOC(=O)Cn1c(=O)oc2cc(S(=O)(=O)N(C)Cc3ccco3)ccc21`, the B-score was 0.239 (inactive).

With `COc1ccc(OC)c2sc(NC(=O)C3COc4ccccc4O3)nc12` (configuration not stated), the B-score was 1.13 (inactive). `CCSc1nc(C)nc2c1oc1ccccc12`: the B-score is 10.5 (active). In the case of `Cc1cc(C(=O)COC(=O)c2cccs2)c(C)n1-c1c(C)n(C)n(-c2ccccc2)c1=O` it was -1.48 (inactive); in that of `CC(=O)Nn1cc2c(=O)n(C)c(=O)n(C)c2c1`, 0.00279 (inactive); in that of `COCCN1Cc2cccc(C(=O)Nc3ccccc3OC)c2C1=O`, 0.446 (inactive). For `Cc1c(-c2nn(C)c(=O)c3ccccc23)oc2ccc(F)cc2c1=O`, the B-score is 1.77 (inactive).

`O=C1C(C=NCC2CCCO2)=C(O)c2ccccc21` (configuration not stated): the B-score is -0.132 (inactive).

Take `Cc1nc2c(-c3ccc(F)cc3)c(C)nn2c(C)c1CCC(=O)N1CCN(c2ccccn2)CC1`: the B-score was -0.178 (inactive). For `O=C(C1=C(O)C(=O)N(c2ncccn2)C1c1cccs1)c1ccco1` (configuration not stated), the B-score was -0.746 (inactive). Under `COc1ccc(OC)c(Nc2nc(-c3ccc(O)c(O)c3)cs2)c1` stands -0.798 (inactive); under `COc1ccc(-c2nc(-c3ccccc3)no2)c(OC)c1`, -4.54 (active); under `COC(=O)C(C)Sc1nc2c(c(=O)n(C)c(=O)n2C)n1Cc1cccc(C)c1` (configuration not stated), 0.892 (inactive). For the compound `N#CC1=C(N)OC2=C(C(=O)CCC2)C1C1CC=CCC1` (configuration not stated), the B-score is -0.19 (inactive). For the compound `CCC(=O)N1c2ccc(S(=O)(=O)CCC(=O)N3CCN(c4ccccc4)CC3)cc2CC1C` (configuration not stated), the B-score is 0.966 (inactive). Take `CCCC(=O)N(CCc1ccccc1)Cc1nc2ccccc2c(=O)[nH]1`: the B-score is 0.0641 (inactive). As for `COc1ncnc2sc3c(c12)CCCC3`, the B-score was 5.43 (active). Consider `CCCN1CCN(CCCNC(=O)CN2C(=O)COc3ccccc32)CC1`, for which the B-score was -0.525 (inactive). With `CN(CCC#N)c1ncnc2scc(-c3ccccc3)c12`, the B-score is 1.98 (inactive). In the case of `Fc1ccc2[nH]c3c(N4CCSCC4)ncnc3c2c1`, the B-score was -5.42 (active). In the case of `COc1ccc(CCN(C)CCN2C(=O)c3ccccc3C2=O)cc1OC`, the B-score is 0.821 (inactive). As for `CCOc1cc(NC(=O)c2ccco2)c(OCC)cc1NC(=O)COc1ccccc1`, the B-score was -0.0288 (inactive).

As for `C=CCSc1nc2c(c(=O)[nH]1)C(C(C)C)C(C#N)=C(N)O2` (configuration not stated), the B-score is 10.1 (active).

As for `CN1CCN(c2nc3c(c(=O)[nH]c(=O)n3C)n2Cc2cccc3ccccc23)CC1`, the B-score is -2.28 (inactive). On to `Cn1c(=O)n(C)c2cc(C(=O)Nc3ccc4c(c3)OCO4)ccc21`, for which the B-score is -2.3 (inactive).

With `O=c1cccc(-c2ccc(Br)cc2)o1`, the B-score was 1.11 (inactive). In the case of `Cc1cc(C(F)(F)F)nn1CC(=O)N1CCCC1`, the B-score is 0.971 (inactive).

As to `O=C(Cn1[nH]c(=O)c2ccccc2c1=O)Nc1cccc(-c2nnc3n2CCCCC3)c1`, the B-score is 0.394 (inactive). Under `CCOC(=O)c1cc2n(c1C)-c1ccccc1C2=O` stands 4.61 (active); under `CC(=O)NCCc1ccc(S(=O)(=O)N(C)C2CCS(=O)(=O)C2)cc1` (configuration not stated), 1.13 (inactive). Regarding `CC(C)OC(=O)CN1C(=O)c2ccccc2C1=O`, the B-score was 0.49 (inactive). Turning to `CC1(C)CC(=O)c2sc(N)nc2C1`, the B-score is -0.282 (inactive). In the case of `CCC1CCCCN1C(=O)Nc1cccc(NC(=O)N2CCCCC2CC)c1` (configuration not stated) it was 0.11 (inactive); in that of `Fc1cc(F)c2nc(N3CCOCC3)sc2c1`, 0.966 (inactive). For the compound `COc1ccc(NC(=O)CN(C)S(=O)(=O)c2ccccc2)cc1OC`, the B-score was -0.205 (inactive). Under `O=C(CCCn1c(=O)[nH]c2cc(Cl)ccc2c1=O)NCCN1CCN(c2ccccc2)CC1` stands -3.76 (active).

Consider `Oc1ccc(-c2csc(Nc3cccnc3)n2)cc1`, for which the B-score is 6.13 (active). With `COc1ccc(S(=O)(=O)N2CCC(C(=O)N3CCOCC3)CC2)cc1OC`, the B-score is 1.55 (inactive). As for `CCOC(=O)c1ccc(N2C(=O)CC(N3CCC(C(=O)OCC)CC3)C2=O)cc1` (configuration not stated), the B-score is -0.257 (inactive). On to `CC(=O)Nc1cccc(NC(=O)c2c(-c3ccccc3)noc2C)c1`, for which the B-score is 0.894 (inactive). With `Nc1nc2n(n1)C(c1ccco1)CC(c1ccc(Cl)c(Cl)c1)N2` (configuration not stated), the B-score was 0.226 (inactive).

For `CCc1ccc2oc(=O)cc(CN3CCCCC3C)c2c1` (configuration not stated), the B-score is 3.81 (active). As to `CC(Nc1nc(N2CCCC2)nc2ccccc12)c1ccccc1` (configuration not stated), the B-score was -4.18 (active). Take `COC(=O)c1oc2ccc(Br)cc2c1NC(C)=O`: the B-score is 0.0355 (inactive). For the compound `Cc1nc2sc(C(c3ccco3)N3CCOCC3)c(O)n2n1` (configuration not stated), the B-score was 0.108 (inactive).

Take `COc1ccccc1NC(=O)C1=C(C)NC2=C(C(=O)CCC2)C1c1ccc(C)o1` (configuration not stated): the B-score is 0.26 (inactive). Regarding `CC(=O)NS(=O)(=O)c1ccccc1`, the B-score was 0.0902 (inactive). As to `COc1ccc(/C(O)=C2/C(=O)C(=O)N(CCCN(C)C)C2c2ccccc2)cc1OC` (configuration not stated), the B-score was -0.187 (inactive).

Regarding `Cn1c(SCC(=O)Nc2cccc(O)c2)nnc1-c1ccc(S(=O)(=O)N2CCOCC2)cc1`, the B-score was 0.0252 (inactive). For the compound `CCNc1nc(NCC)nc(N(C)n2cnnc2)n1`, the B-score is 6.74 (active). In the case of `CCOC(=O)c1sc(NC(=O)C(CC)Sc2nccn2C)nc1C` (configuration not stated) it was 0.947 (inactive); in that of `CC(C)c1nc(-c2ccccn2)no1`, -0.397 (inactive). On to `CCOc1cc(-c2nc3cc(C)ccn3c2NCC2CCCO2)ccc1O` (configuration not stated), for which the B-score was -0.604 (inactive). In the case of `Cc1cc(C)c2c(n1)nn1c(N3CCOCC3)cc(C)nc21`, the B-score is 1.9 (inactive). `O=C(c1cnn2ccccc12)N1CCc2ccccc21`: the B-score was -0.641 (inactive). Take `CC(=O)Oc1ccc(C)cc1N1C(=O)c2ccc(C(=O)O)cc2C1=O`: the B-score is -0.324 (inactive).

For the compound `CC12CN3CC(C)(CN(C1)C3c1ccc(Cl)cc1Cl)C2=O` (configuration not stated), the B-score is -0.693 (inactive). Regarding `O=c1cc(-c2ccccc2)nc(N2CCCCC2)[nH]1`, the B-score is 4.97 (active). Under `CCOC(=O)N1CCN(Cc2nc3c(c(=O)n(C)c(=O)n3C)n2Cc2ccccc2)CC1` stands -0.0843 (inactive); under `O=C(CSC1=NCCS1)Nc1nc(-c2ccccc2)cs1`, 2.09 (inactive). Consider `CCOc1cccc(NC(=O)CC#N)c1`, for which the B-score is -0.00988 (inactive). In the case of `N#Cc1nc(Cc2cccc3ccccc23)oc1NCc1ccc2c(c1)OCO2` it was -0.388 (inactive); in that of `CC(C)C1C2=C(CC(C)(C)CC2=O)ON1c1ccccc1` (configuration not stated), 6.74 (active); in that of `COc1ccc(NS(=O)(=O)c2ccc(NC(C)=O)cc2)cc1OC`, -0.458 (inactive). Turning to `CCCSc1nc2c(c(=O)n(C)c(=O)n2C)n1Cc1ccc(C)cc1`, the B-score is 1.94 (inactive).

(Values after PubChem BioAssay AID641 (Vanderbilt High Throughput Screening Facility, 2007).)
